Experimental data reported in PubChem BioAssay AID493191 (Broad Institute, 2011).
Hit rate of the full screen: of about 1,300 compounds, about 330 (25%) were called active. No rule for the calls is given here. The list is a sample of the results. Entries with a potency or affinity are not part of this list.

Assay: MALME3 melanoma cell viability loss, dose response, orthogonal assay for MITF inhibitor project, CellTiter-Glo, cherry-picked (AID 493191)
Conditions: CellTiter-Glo luminescence, 24 h; series mostly up to 35 µM; activity change, negative = inhibition: at the top concentration

SMILES | activity change, negative = inhibition
Cc1cc(C(=O)O/N=C(\N)c2ccncc2)ccc1[N+](=O)[O-] | 8.51% (inactive)
Cc1c(NC(=O)C(C)OC(=O)c2ccc([N+](=O)[O-])s2)c(=O)n(-c2ccccc2)n1C (centres undefined) | -11% (inactive)
CCCCOc1ccc(-c2ncc([N+](=O)[O-])cn2)cc1 | 4.96% (inactive)
CC(C)(C)N=Cc1cc(-c2ccccc2)sc1O | 9.96% (inactive)
O=C(N/N=C/c1ccc([N+](=O)[O-])o1)c1sc2ccccc2c1Cl | -55.5% (inactive)
C(#Cc1ccccc1)C[N+]1(CC#Cc2cccc3ccccc23)CCCC1 | -16.4% (inactive)
CSCCNC(=O)c1ccc2nc(Cc3ccccc3F)oc2c1 | 4.87% (inactive)
O=C(CSC(=S)N1CCCCC1)c1c(F)cccc1F | -9.52% (inactive)
CN(Cc1ccccc1)C1=CC(=[N+]2CCCCC2)CC(C)(C)C1 | -35.5% (inactive)
CCOc1cccc(C(=O)NC2=NCCS2)c1 | -7.89% (inactive)
CCOC(=O)N1CCC(NC(=O)C2CCCN(Cc3nc(-c4cccc(C)c4)oc3C)C2)CC1 (centres undefined) | -2.51% (inactive)
[2H]C(CCOS(N)(=O)=O)c1ccc(C(C)(C)C)cc1 (centres undefined) | -5.5% (inactive)
N/C(=N\OC(=O)c1ccc([N+](=O)[O-])cc1)c1ccc(Br)cc1 | 8.18% (inactive)
COc1cc(/C=C/C(=O)N2CCC=CC2=O)cc(OC)c1OC | -34.7% (inactive)
c1ccc(C[n+]2cccc3c4ccccc4ccc32)cc1 | -16.9% (inactive)
CCCCN(CC)CCCNC(=O)c1cc2c(=O)n(CC)c3ccccc3c2s1 | -37.7% (inactive)
CC1(C)CC(=O)C=C(NC2=CC3OC(c4ccccc4)OCC3OC2=O)C1 (centres undefined) | -3.65% (inactive)
C(=N\Nc1cc(N2CCCCC2)ncn1)/c1ccco1 | 9.75% (inactive)
Clc1ccc(-c2nc(-c3ccncc3)no2)c(Cl)c1 | -4.41% (inactive)
O=C(Cc1cccs1)NCc1ccc(Cl)cc1Cl | 4.52% (inactive)
CC(C)n1cc(/C=C/c2cc[n+](C)cc2)c2ccccc21 | -22.1% (inactive)
O=C(Nc1nc(-c2ccccn2)cs1)c1ccc(F)c(S(=O)(=O)N2CCOCC2)c1 | -20.2% (inactive)
Cc1ccc(-c2cn3cc(C)ccc3n2)cc1 | -20.9% (inactive)
O=C(CSc1ccccn1)c1ccc2c(c1)OCO2 | 7.19% (inactive)
COc1cccc(NC(=O)c2cc3c(=O)n4ccccc4nc3n(CC(C)C)c2=N)c1 | 1.34% (inactive)

SMILES | activity change, negative = inhibition
CCOC(=O)N1C(=O)[C@](CC)(c2ccccc2)N1C(=O)OCC | -32.8% (inactive)
CCOC(=O)c1cn2nc(Oc3ccccc3)ccc2n1 | 7.09% (inactive)
C/C(=N\Nc1cc(N2CCOCC2)ncn1)c1ccccc1 | 5.95% (inactive)
CC1(C)Cc2c(sc(NC(=O)Nc3ccccc3)c2C(N)=O)CO1 | -17% (inactive)
Cc1ccc(C)c(S(=O)(=O)N2CCN(Cc3ccc(O)c4ncccc34)CC2)c1 | -29.3% (inactive)
O=S(=O)(c1ccc(Cl)cc1)N1CCN(Cc2ccc(O)c3ncccc23)CC1 | -27.6% (inactive)
CN(C)CCNC(=O)COc1ccc(C23CC4CC(CC(C4)C2)C3)cc1 | -18.4% (inactive)
CN(C)c1ccc(/C=C2\SC(=O)N(CCc3nnc(N)s3)C2=O)cc1 | -0.215% (inactive)
Cc1[nH]n(-c2ccccc2)c(=O)c1N=Nc1cccc(C(=O)O)c1 | -4.5% (inactive)
C/C(=C\c1ccccc1)C(=O)Nc1ccc(Cl)cn1 | 10.3% (inactive)
O=[N+]([O-])c1ccccc1OCCCOc1cccc2cccnc12 | -2.87% (inactive)
O=[N+]([O-])c1cc(CN2CCN(c3ccccc3)CC2)c(O)c2ncccc12 | -17% (inactive)
Cc1ccc(-c2cn(-c3ccc(SC(F)F)cc3)c3[n+]2CCC3)cc1 | -6.53% (inactive)
COc1ccc(N(CC(=O)NCC2CCCO2)S(=O)(=O)c2ccccc2)cc1OC (centres undefined) | 6.21% (inactive)
C#CC(=O)N(c1ccc(OC)cc1OC)C(C(=O)NC1CCCC1)c1cccs1 (centres undefined) | -29.6% (inactive)
Cc1ccc(NC(=O)c2ccc(OCC3CCCO3)cc2)c(C)c1 (centres undefined) | -0.239% (inactive)
C#CC(=O)N(c1ccc(OC)c(OC)c1)C(C(=O)NC1CCCC1)c1cccs1 (centres undefined) | -16.9% (inactive)
CN(C)/C=N/c1ncc(C(=O)c2ccccc2)s1 | 4.34% (inactive)
Cc1ccc2nc(Cc3ccc(N)cc3)oc2c1 | 11.7% (inactive)
CCc1nc2oc3ccccc3c(=O)c2cc1C(=O)OC | -19.5% (inactive)
COc1ccc(N(C(=O)CCl)C(C(=O)NC2CCCCC2)c2cccnc2)cc1 (centres undefined) | -36.5% (inactive)
COc1ccc(C(C(=O)NC2CCCCC2)N(C(=O)CCl)c2ccc(OC)cc2)cc1 (centres undefined) | -40.5% (inactive)
COCCN(C(=O)CCl)C(C(=O)NC1CCCCC1)c1ccccc1C (centres undefined) | -27.4% (inactive)
Cc1cc(NC(=O)c2ccc(Cl)cc2Cl)no1 | 10.7% (inactive)
COCn1c(COc2ccccc2)nc2ccccc21 | -15.3% (inactive)

SMILES | activity change, negative = inhibition
COc1ccc(Br)cc1/C=C/C(=O)c1ccc(NC(C)=O)cc1 | -21.7% (inactive)
O=C(N/N=C/c1ccccc1Cl)c1n[nH]c2c1CCCC2 | -40.8% (inactive)
Nc1c(N(CCC2=CCCCC2)C(=O)COc2ccc([N+](=O)[O-])cc2)c(=O)[nH]c(=O)n1Cc1ccccc1 | -48.9% (inactive)
Nc1ccc(Oc2cccc(Oc3ccc(N)cc3)c2)cc1 | 1.28% (inactive)
O=[N+]([O-])c1ccc(Sc2cc[n+]([O-])c3ccccc23)c([N+](=O)[O-])c1 | -23.8% (inactive)
Cc1ccc(O)c(NC(=O)c2ccc3c(c2)C(=O)N(CC(C)C)C3=O)c1 | -3.64% (inactive)
O=C(Nc1ccc2nc3n(c(=O)c2c1)CCCC3)c1cc([N+](=O)[O-])ccc1F | 2.71% (inactive)
O=C(Nc1ccc2c(c1)OCCO2)c1cccc(Cl)c1Cl | 1.87% (inactive)
CC(C)CN=C(NS(=O)(=O)c1ccccc1)C(Cl)(Cl)Cl | -24% (inactive)
CC(=O)c1c(C)[nH]c(C(=O)Nc2ccc(C)c(C)c2)c1C | 3.78% (inactive)
Cc1ccc(C(=O)Nc2nc3ccc(Cl)cc3s2)o1 | -11.7% (inactive)
Cc1cc(C(F)(F)F)c2c(N)c(C(=O)Nc3cc(C)on3)sc2n1 | -11.1% (inactive)
O=C(Nc1nc2ccccc2s1)c1ccccc1[N+](=O)[O-] | -1.9% (inactive)
CN(c1ccc2nc3ccccc3c(=O)n2n1)C1CCCCC1 | -31% (inactive)
CCOc1ccccc1-c1nc(-c2ccc(C)nc2OC)no1 | -11.6% (inactive)
CC(=O)Nc1nc(C)c(-c2csc(Nc3cccc(C(C)=O)c3)n2)s1 | -27.3% (inactive)
COc1ccccc1-c1nc(-c2ccc(C)nc2OC)no1 | 0.036% (inactive)
CS(=O)(=O)c1nc(-c2ccc(F)cc2)cc(C(F)(F)F)n1 | -44.8% (inactive)
CCOC(=O)c1cnc2c(ccc3ccccc32)c1N | -7.34% (inactive)
O=C(Nc1cccc(Cl)c1)Nc1cc(S(=O)(=O)N2CCCCC2)ccc1Cl | -29.2% (inactive)
O=C(Nc1ccc(Cl)c(S(=O)(=O)N2CCOCC2)c1)c1ccc(OCC2CCCO2)cc1 (centres undefined) | -44.9% (inactive)
Cc1ccc(NC(=O)c2ccc([N+](=O)[O-])s2)cc1S(=O)(=O)N1CCOCC1 | -23% (inactive)
O=C(Nc1ccc(S(=O)(=O)N2CCCCCC2)cc1)c1[nH]ncc1[N+](=O)[O-] | -28% (inactive)
O=C(N/N=C\c1cc(Br)ccc1O)c1ccc(S(=O)(=O)N2CCCCC2)cc1 | -36.8% (inactive)
